# Compound activity: PubChem, several laboratories
# Bim-Mcl-1: human Bim-Mcl-1 interaction inhibition. Q07820. Bead-based flow cytometry, Bim peptide-Mcl-1 binding. inhibition, % at 10 µM. 190,000 compounds, 0.1% hits. AID 1009; in the data active = inhibition above about 40%
# Mcl1 Noxa PPI: disrupts binding of human Mcl-1 to Noxa peptide; 220,000 compounds, 1.5% hits; AID 1022; TR-FRET Mcl-1/Noxa peptide binding, 2 h; inhibition, % at 21.7 µM;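 active = compounds that cut the protein-peptide binding signal by more than 50% relative to plate controls in a single-dose test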;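 also: His-tagged Mcl-1 with rhodamine Noxa BH3 peptide and terbium anti-His antibody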
# TLR9-MyD88 block: TLR9-MyD88 interaction inhibition; Q9NR96+Q99836; CHO BLA complementation TLR9-MyD88, CCF4 FRET ratio; inhibition, % at 4.98 µM; 340,000 compounds, 0.21% hits;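 active = inhibition above the mean over all tested compounds plus 3 SD, cut at about 21% in these data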
# TLR4-MyD88 BLA: blocks binding of human TLR4 to MyD88; AID 861; inhibition, % at 8.4 µM; O00206+Q99836; 200,000 compounds, 0.18% hits; HeLa CL3-4 TLR4/MyD88 BLA complementation, FRET ratio; in the data active = inhibition above about 25%
# Mcl1 Bid PPI: disrupts binding of human Mcl-1 to Bid peptide | AID 1021 | inhibition, % at 21.7 µM | Q07820 | 220,000 compounds, 0.97% hits | TR-FRET Mcl-1/Bid-Dy647 peptide binding, 1536-well;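 active = compounds that cut the binding signal by more than half at the single screening dose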;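 also: His-tagged Mcl-1 with europium anti-His antibody binding Bid BH3 peptide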
# NOD2-RIPK2 inh: blocks binding of human NOD2 to RIPK2. O43353. CHO BLA complementation NOD2-RIPK2, CCF4 ratio. inhibition, % at 4.98 µM. 360,000 compounds, 0.38% hits. AID 624267; in the data active = inhibition above about 21%
# TLR4 MyD88 cnf: TLR4-MyD88 interaction inhibition confirmed; shares compounds with TLR4-MyD88 BLA; HeLa CL3-4 BLA complementation, CCF4 FRET ratio; inhibition, % at 8.4 µM; 350 compounds, 50% hits; AID 941;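 active = mean inhibition across three repeat runs above about 25% carried over from the earlier screen, limit read from the data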
# BLA inhibitor ct: counter-screen for TLR4-MyD88 inhibitors: beta-lactamase reporter inhibitors; shares compounds with TLR4-MyD88 BLA; HeLa BLA reporter, CCF4 FRET ratio; inhibition, % at 8.4 µM; 350 compounds, 63% hits;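 active = mean inhibition over three repeats above about 26% taken from the earlier screen, limit read from the data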;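 also: HeLa cells stably expressing beta-lactamase reporter as counterscreen for TLR4-MyD88 inhibitors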
# A number is an active result; i = inactive; nt = no result given. This is a sample that favours compounds with a hit; in the whole collection about 1.8% have one here.
SMILES,Bim-Mcl-1,Mcl1 Noxa PPI,TLR9-MyD88 block,TLR4-MyD88 BLA,Mcl1 Bid PPI,NOD2-RIPK2 inh,TLR4 MyD88 cnf,BLA inhibitor ct
O=C(Nc1nc(-c2ccccc2)cs1)c1ccccc1NS(=O)(=O)c1ccc(F)cc1,i,i,i,26.0,i,i,i,i
COc1cccc(/C=N/Nc2nn3cnnc3c3ccccc23)c1,i,nt,i,i,i,i,nt,nt
COc1ccc(/C=C2\CC/C(=C\c3ccc(OC)cc3OC)C2=O)c(OC)c1,i,i,i,32.3,i,i,i,47.2
O=C(CCl)c1ccc2c(c1)CCN2C(=O)C1CCCCC1,i,i,i,27.1,i,i,31.7,i
O=[N+]([O-])c1ccc(N/N=C/c2ccc(OCc3cccc4ccccc34)cc2)nc1,i,i,i,34.7,i,i,47.1,82.0
O=C(c1ccc(=O)[nH]n1)N1CCN(S(=O)(=O)c2ccc(C(F)(F)F)cc2)CC1,nt,nt,i,nt,nt,i,nt,nt
Cc1ccc(N=Cc2sc(O)c3ccccc23)cc1,i,i,i,39.3,i,i,i,52.0
CCSc1ncc(/C=N/Nc2ccc([N+](=O)[O-])cc2)n1C,i,79.6,i,44.5,i,i,33.2,54.7
O=C(O)c1cc(-c2ccco2)nc2ccccc12,i,i,i,i,i,i,nt,nt
Nc1ncnc2c1ncn2[C@@H]1O[C@H](CNC(=O)[C@@H](N)Cc2ccc(C(=O)c3ccccc3)cc2)[C@@H](O)[C@H]1O,nt,nt,nt,nt,nt,i,nt,nt
CC(C)c1nnc(NC(=O)c2ccc3c(c2)OCO3)s1,i,i,i,i,i,i,nt,nt
COc1ccc2c(c1)OC[C@H]1[C@H]2N2C(=O)c3ccccc3NC(=O)[C@@]2(C)[C@H]1c1ccccc1,nt,nt,i,nt,nt,i,nt,nt
O=C(O)c1cc(S(=O)(=O)Nc2ccc3cn[nH]c3c2)ccc1O,nt,nt,i,nt,nt,i,nt,nt
COc1ccc(CNS(=O)(=O)c2cn(C)c(=O)n(C)c2=O)cc1,nt,nt,i,nt,nt,i,nt,nt
Cc1ccc2nc(Cl)c(/C=N/Nc3nc(C)cc(C)n3)c(=O)n2c1,i,i,i,33.3,i,i,i,27.6
COc1cccc2sc(Nc3nnc(-c4ccccc4Cl)o3)nc12,i,i,i,i,i,i,nt,nt
COc1cccc(/C=N/NC(=O)c2ccc(CN3c4cccc5cccc(c45)S3(=O)=O)cc2)c1,i,i,i,i,i,i,nt,nt
CCOC(=O)C1=C(CSc2nc(-c3ccccc3)ccc2C#N)OC(N)=C(C#N)C1c1ccc(OC)cc1 (stereo not drawn),i,i,i,26.4,i,i,i,i
CCN1CCN(c2cc(C)c3cc(NC(=S)N4CCN(c5ccccc5)CC4)ccc3n2)CC1,i,i,i,25.7,i,i,25.4,37.1
COc1cccc(C2=CC(c3cccs3)n3nnnc3N2)c1 (stereo not drawn),i,i,i,i,i,i,nt,nt
CC(C)(C)C(=O)Cn1ncc(Br)c(Br)c1=O,i,i,i,35.8,i,i,i,i
COc1ccc(N/C=C2\CCOC2=O)cc1,i,i,i,25.9,i,i,i,i
Cc1ccccc1NC(=O)COC(=O)c1cc[n+]([O-])cc1,nt,nt,i,nt,nt,i,nt,nt
Cc1ccc(N=Cc2sc(O)c3ccccc23)c(C)c1,i,i,i,25.1,i,i,i,37.1
O=C1NC(=O)C2(CCc3ccccc32)N1 (stereo not drawn),i,i,i,i,i,i,nt,nt
SMILES,Bim-Mcl-1,Mcl1 Noxa PPI,TLR9-MyD88 block,TLR4-MyD88 BLA,Mcl1 Bid PPI,NOD2-RIPK2 inh,TLR4 MyD88 cnf,BLA inhibitor ct
O=C(NCc1ccco1)c1ccccc1F,i,i,i,26.5,i,i,i,i
Cc1ccc(N2C(=O)c3cccc4c(C(=O)O)ccc(c34)C2=O)cc1,i,i,nt,i,i,nt,nt,nt
CCNc1ccc(Br)cc(C(=O)/C=C/c2ccccc2Cl)c1=O,nt,nt,i,i,nt,i,nt,nt
CCCC(=O)Nc1nc(-c2ccc(Cl)s2)cs1,i,i,i,i,i,i,nt,nt
Cc1ccc2c(c1)/C(=N/OS(=O)(=O)c1ccccc1)CCS2,nt,nt,i,i,nt,i,nt,nt
CCOC(=O)c1sc2nc(N3CCOCC3)c3c(c2c1N)CCCC3,i,i,i,i,i,i,nt,nt
CC(C)OC(=O)/C(C#N)=C/c1ccc(-c2ccc(SC(F)F)cc2)o1,i,i,i,25.7,i,i,i,i
N#Cc1ccccc1Cn1cc(/C=N/Nc2ccc([N+](=O)[O-])cn2)c2ccccc21,i,i,i,46.0,i,i,40.5,79.5
